Shown are actives, neighbours in structure and some others; about 1.9% of the full set was active somewhere.
Giardia killer: Giardia lamblia killing; Giardia lamblia trophozoite viability; activity change, % at 7.66 µM, hits read low; hit rate 0.15% among 340,000; in the data active means activity change below about -80%; inconclusive means between about -30% and that limit;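 further: parasites exposed to compound for two days anaerobically before the ATP read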
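ATP-content bioluminescence gauges trophozoite survival. Cells (100/well) receive compound and incubate anaerobically for 48 hrs at 37 deg C; detection reagent follows for 15-30 min at room temperature.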
RXFP1 agonist: agonists of human relaxin receptor RXFP1. Q9HBX9. HEK293T-RXFP1 cAMP TR-FRET, 30 min; response scale: percent of porcine relaxin response, buffer zero. Potency, µM (top dose mostly 57.5 µM), actives largely listed as activators. hit rate 0.3% among 370,000. AID 2676; further: nearly all actives have a fitted effect of over 60% in size
Target sequence (Q9HBX9 whole entry, looked up): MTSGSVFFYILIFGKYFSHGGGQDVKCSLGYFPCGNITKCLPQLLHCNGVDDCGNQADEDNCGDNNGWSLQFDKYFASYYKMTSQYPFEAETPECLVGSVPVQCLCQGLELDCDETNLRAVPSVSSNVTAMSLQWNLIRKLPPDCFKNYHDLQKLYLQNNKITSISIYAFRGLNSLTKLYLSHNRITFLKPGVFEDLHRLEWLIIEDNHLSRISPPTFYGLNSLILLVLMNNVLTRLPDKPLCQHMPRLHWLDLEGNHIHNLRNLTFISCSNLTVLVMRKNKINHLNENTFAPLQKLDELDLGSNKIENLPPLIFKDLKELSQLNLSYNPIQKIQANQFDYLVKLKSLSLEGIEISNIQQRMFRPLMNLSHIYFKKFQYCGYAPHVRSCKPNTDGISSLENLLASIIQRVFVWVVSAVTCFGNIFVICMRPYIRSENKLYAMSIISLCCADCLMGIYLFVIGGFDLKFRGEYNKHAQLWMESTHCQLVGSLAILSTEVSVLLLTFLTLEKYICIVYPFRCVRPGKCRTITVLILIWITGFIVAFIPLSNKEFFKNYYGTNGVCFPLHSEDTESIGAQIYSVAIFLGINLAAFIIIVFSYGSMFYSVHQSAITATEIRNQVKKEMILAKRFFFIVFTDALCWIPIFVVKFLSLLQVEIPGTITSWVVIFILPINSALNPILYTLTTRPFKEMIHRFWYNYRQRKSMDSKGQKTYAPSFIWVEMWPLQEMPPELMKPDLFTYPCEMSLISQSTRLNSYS
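HEK293T cells stably expressing RXFP1 were pretreated with the PDE4 inhibitor Ro 20174, exposed to compounds for 30 min at 37C, lysed, and cAMP was read by TR-FRET. Data normalized to buffer (basal) and 29 nM porcine relaxin (100%).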
BRCA1 expr up: increases BRCA1 expression. hit rate 1.1% among 380,000. Potency, µM (titrated, usually from 46.1 µM), most hits filed as activators. MCF7-BRCA1-FFLuc reporter, luminescence, 48 h; response scale: scaled: vehicle 0%, 10 µM genistein 100%; further: nearly all actives have a fitted effect of over 80% in size
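Luminescence from a BRCA1-driven firefly luciferase in MCF7 cells was read after 48 h compound exposure at 37 C. Data normalized against DMSO and a 10microM genistein activation control, then curve-fitted across the titration.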
RXFP1 antag: blocks the human relaxin receptor RXFP1; AID 1259400; Q9HBX9; HEK293-RXFP1, relaxin-stimulated cAMP HTRF, 30 min; active compounds read low; activity change, negative = inhibition, % at 57.5 µM; hit rate 0.59% among 350,000;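 active means activity change of -60% or lower, but not beyond a set lower limit; inconclusive means change between -60% and -40%, or beyond the set limit; inactive means change above -40%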
NPSR antagonist: neuropeptide S receptor (human) antagonism, cAMP; CHO-NPSR cells, cAMP TR-FRET, antagonist mode; hit rate 1% among 220,000; Q6W5P4; Potency, µM (doses to about 38.3 µM), most hits filed as inhibitors; further: nearly all actives have a fitted effect of over 50% in size
IL-2 act: activates IL-2 in a cell-based reporter assay; IL-2 activation reporter assay, cell-based qHTS; stimulated with anti-CD3/CD4/CD28 beads; in transgenic mouse T cells; activation, % (series mostly up to about 46 µM); hit rate 0.065% among 360,000; AID 652025; in the data active means activation above about 50%; inconclusive means mostly about 30% to 49%
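Quantitative HTS in unstimulated transgenic mouse T cells, with memory T cells as non-tolerant control and PMA/ionomycin as tolerance-bypass control. Compound pretreatment lasted 60 minutes before 18 h bead stimulation; EGFP/DsRed fluorescence read.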
A number is an active result; - = inactive; ? = inconclusive; . = not tested or not shown. Unless noted, the call rests on the fitted dose curve; in most records, active means well fitted curve in the direction sought with a large enough effect; inconclusive means small, poorly fitted or top-dose-only effect, or another doubt; inactive means no such curve, though single readings can be large; an effect the other way counts as inactive or inconclusive.

SMILES	Giardia killer	RXFP1 agonist	BRCA1 expr up	RXFP1 antag	NPSR antagonist	IL-2 act
COc1ccc2c(COC(=O)c3n[nH]c4ccccc34)cc(=O)oc2c1	-	-	4.47µM	-	?	-
c1ccc(Oc2cnc3ccccc3n2)cc1	-	-	-	-	-	-
Cc1cccnc1Nc1nc(-c2ccccc2)cs1	-	-	-	-	.	-
O=C(NCc1cccs1)c1ccccc1	-	-	-	-	-	-
CC(C)(Oc1ccc(Cl)cc1)C(=O)OCCCOC(=O)C(C)(C)Oc1ccc(Cl)cc1	.	.	.	-	.	.
COc1cc(NC(=O)c2c(OC)cccc2OC)ccc1NC(=O)c1cc2ccccc2o1	-	-	11.2µM	-	.	-
Cc1ccc(C)c(OCCn2nnc3ccccc32)c1	-	-	-	-	.	-
Clc1ccccc1OCCn1nnc2ccccc21	-	-	11µM	-	.	-
COc1ccc(N2C(=O)c3ccccc3NC2c2ccc(OC)c(CSc3ccccn3)c2)cc1 (stereo not given)	-	-	-	-	13µM	-
CC1=NOC(=O)/C1=C\c1ccc(-c2ccccc2Br)o1	-	18µM	-	-	10µM	-
C[N+](C)(C)CC(O)CC(=O)[O-] (stereo not given)	.	.	.	-	.	.
Cc1cc2oc(=O)cc(COC(=O)c3n[nH]c4ccccc34)c2cc1C	-	-	-	-	-	-
CC(C)C(C(=O)Nc1nccs1)c1ccc(Cl)cc1 (stereo not given)	-	-	-	-83.3	-	-
CC(C)Cc1cc(C(=O)NCc2cccs2)no1	-	-	13µM	-	-	-
Cc1cc(/C=C2\SC(=S)NC2=O)c(C)n1-c1cccc(O)c1	?	-	2.82µM	-	?	-
Cc1cc(/C=C2\C=Cc3ccccc32)cc(C)c1N	.	.	-	.	.	.
CCc1nc2ccc(C(=O)NCCc3ccc(OC)cc3OC)cc2nc1CC	.	-	.	-71.4	.	.
COCCCNC(=O)C1CCN(C(=O)c2oc3cc4sc(N(C)C)nc4cc3c2C)CC1	-	-	11.2µM	-	.	-
C/C(N)=C(/C#N)C(=O)CSc1nc2ccccc2[nH]1	-	-	7.9µM	-	-	-
N#Cc1cc(NC(=O)C(=O)O)c(Cl)c(NC(=O)C(=O)O)c1	.	.	.	-	.	.
COc1ccccc1/C=C1\C=Cc2ccccc21	.	.	-	.	.	.
Cc1nc(C2CCCCC2)c(-c2ccc(S(N)(=O)=O)c(F)c2)o1	.	.	.	-	.	.
CN(C)/C=C1\N=C(c2ccccc2)OC1=O	-	-	-	-	-	-
CC1CCN(c2ccc(-c3cccs3)nn2)CC1	-93.7	-	?	-	.	-
COc1ccccc1/C=N\Nc1ccccc1[N+](=O)[O-]	-	-	10µM	-	-	-
SMILES	Giardia killer	RXFP1 agonist	BRCA1 expr up	RXFP1 antag	NPSR antagonist	IL-2 act
CO/N=C(/C(=O)N[C@@H]1C(=O)N2C(C(=O)[O-])=C(C[n+]3ccn4ncccc43)CS[C@H]12)c1nsc(N)n1	.	.	.	-	.	.
Cc1nn(CCCC(=O)NCCc2ccc(Cl)cc2)c(=O)c2c1sc1ccccc12	.	-	.	-	.	.
Cc1ccc(Cn2ccnc2C(=O)Nc2ccccc2)cc1	-	-	12.6µM	-	-	-
S=C(NCCc1ccccc1)Nc1ccccn1	-	-	10µM	-	-	-
CCCCc1nc2cc(C(=O)N3CCC(O)CC3)ccc2o1	-	-	3.5µM	-	.	-
CC(N)(Cc1ccc(O)c(O)c1)C(=O)O (stereo not given)	.	.	.	.	-	.
C(/C=C/c1ccccc1)=N/N1CCN(c2ccccc2)CC1	-	-	7.94µM	-	-	-
O=C1Nc2ccccc2C1(c1ccc(O)cc1)c1ccc(O)cc1	.	.	.	-	.	.
O=C(Nc1cc(S(=O)(=O)N2CCOCC2)ccc1N1CCOCC1)c1ccc([N+](=O)[O-])s1	-88.8	.	-	-	.	-
C=C1C=C(C(F)F)n2ncc(C(=O)N3CCN(c4ccccn4)CC3)c2N1	.	.	-	.	.	.
CN1CCN(CCCNC(=O)Cn2c(-c3cccs3)cc3cc(Cl)ccc32)CC1	.	-	.	-	.	.
Nc1c(C(=O)Nc2nc3ccccc3s2)sc2nc(-c3cccs3)ccc12	-	?	-	-	10µM	-
COc1ccc(Cl)cc1NC(=O)C(C)n1nnc2sc3c(c2c1=O)CCCC3 (stereo not given)	.	-	.	-	.	.
CC[C@H](C)[C@H](N)C(=O)O	.	.	.	-	.	.
O=C(CNC(=O)c1ccc(Cl)cc1)c1ccccc1	-	.	?	-	.	-
CCN(c1ccccc1)c1ncnc2c1cnn2-c1ccccc1	-	-	5µM	.	-	-
COc1cc(OC)c(OC)cc1/C=C/c1nc2ccccc2o1	.	.	-	.	.	.
Clc1ccc(-c2nnc(CCc3ccccc3)o2)c(Cl)c1	-	-	11.2µM	-	-	-
Cc1ccc(CNC(=O)CCCCCn2c(=O)c3sccc3n(CC(=O)Nc3ccc(C)c(F)c3)c2=O)cc1	.	32µM	.	-	.	.
CC(=O)Nc1ccc2c(c1Br)Cc1ccccc1-2	-	.	3.16µM	-	.	-
CCOc1ccc(-n2c(=O)c3c(C)c(C(=O)N(C)C)sc3n(CC(=O)Nc3c(C)cc(C)cc3C)c2=O)cc1	.	-	.	-	.	.
O=C(NNS(=O)(=O)c1ccccc1)c1cc2cc3ccccc3nc2s1	-	-	-	-	-	-
COc1ccc(Nc2c([N+](=O)[O-])ccc3c2=NC2(CCCCC2)N=3)cc1	-	-	-	-	10µM	-
Cc1cc(C)n(-c2ccc(C(=O)NC3=NCCS3)cc2)n1	-	-	11.2µM	-	-	-
COc1cc(/C=N/NC(=O)c2ccncc2)ccc1OCC(=O)Nc1ccccc1	-	-	-	-73.5	.	-
SMILES	Giardia killer	RXFP1 agonist	BRCA1 expr up	RXFP1 antag	NPSR antagonist	IL-2 act
COc1ccc(C(=O)N(Cc2ccccc2)Cc2ccc(OC)c(COc3ccc(NC(C)=O)cc3)c2)cc1	-	.	-	.	.	.
O=C(CSc1ccsc1[N+](=O)[O-])NCCc1ccc(Cl)cc1	?	-	-	-	-	-
C/C(NC(=O)c1ccccc1)=C1/C(=O)CC2C1C2(C)C (stereo not given)	-	-	11.2µM	-	-	-
Cc1ccnn1CC(=O)N/N=C/c1ccc([N+](=O)[O-])s1	-95.9	-	-	-	-	-
Cc1ccc2c(c1)/C(=N/OS(=O)(=O)c1ccccc1)CCS2	-	.	-	-	.	-
COc1ccc(C(=O)OCCc2ccc(O)cc2)cc1	-	-	5µM	.	-	-

Bioassay records deposited in PubChem BioAssay by National Center for Advancing Translational Sciences (NCATS).
